High-throughput results as filed in PubChem BioAssay.
HT1080 IDH1KD tx: HT-1080 IDH1 knockdown cell toxicity (counter line); 360,000 tested, 2% active; Potency, µM (highest dose often 46.1 µM), inactives show top-dose activity, negative = toxicity, actives largely listed as cytotoxic; HT-1080 IDH1 knockdown viability, ATP luminescence, 48 h;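 further: potency means the concentration at half of the fitted maximal effect; 0% = DMSO wells and -100% = cell-free medium wells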
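CellTiter-Glo luminescence after 48 h compound exposure at 37 degrees C of IDH1-knockdown HT-1080 cells in 5% FBS RPMI. %Activity scaled between DMSO wells and cell-free media wells, with curves fitted and assigned curve classes.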
TDP1 cell noCPT: qHTS for Inhibitors of human tyrosyl-DNA phosphodiesterase 1 (TDP1): qHTS in cells in absence of CPT. Potency, µM (doses to about 46.2 µM), inactives show at the highest dose activity change, negative = growth inhibition, hits mostly inhibitors. DT40 Tdp1-/- hTDP1 cells, no CPT, ATP luminescence, 48 h. 420,000 tested, 15% active; further: potency means the concentration at half of the fitted maximal effect; nearly all actives have a fitted effect of over 55% in size
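DT40 Tdp1-/-;hTDP1 cells, no CPT (DMSO vehicle only), 400 cells/well; compounds pin-transferred; ≥48 hr, 37 °C; CellTiter-Glo 30 min RT dark, luminescence read.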
IL1B secr inh: inflammasome signaling inhibition, IL-1 beta readout; 360,000 tested, 4.7% active; AID 743279; THP-1 LPS/ATP IL-1B secretion, AlphaLISA, 16 h; stronger effect = lower value; activity change, % at 57.5 µM; in the data active means activity change below about -50%; inconclusive means mostly about -30% to -49%
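THP-1 cells pretreated 1 hr with compounds (up to 57.5 uM final), then stimulated with LPS (250 ng/mL final) plus ATP (1.25 mM final); secreted IL-1B measured by AlphaLISA after 16 hr, decreased signal indicating inhibition.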
TDP1 cell CPT: growth inhibition of DT40 Tdp1-/-;hTDP1 cells with camptothecin (screen for TDP1 inhibitors); Potency, µM (highest dose often 46.2 µM), for inactives: at the top dose activity change, negative = growth inhibition, usual class: inhibitors; 420,000 tested, 12% active; chicken DT40 Tdp1-/-;hTDP1 cells + 20 nM CPT, ATP luminescence, 48 h; further: potency means the concentration at half of the fitted maximal effect; nearly all actives have a fitted effect of over 55% in size
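Chicken DT40 Tdp1-/- cells complemented with human TDP1, 400 cells/well, exposed to compounds plus 20 nM camptothecin for at least 48 h at 37 C; viability read as ATP content by CellTiter-Glo luminescence.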
HT1080NT lethal: kills 2HG-producing HT-1080-NT fibrosarcoma cells; HT-1080-NT fibrosarcoma viability, CellTiter-Glo ATP luminescence, 48 h; Potency, µM (series often up to 46.1 µM), for the others: top-dose activity, negative = less viability, usual class: cytotoxic; 360,000 tested, 1.6% active;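 further: NT is the 2HG producing partner of a matched IDH1 knockdown line; potency means the concentration at half of the fitted maximal effect; 0% = DMSO-treated cells and -100% = media-only wells without cells; nearly all actives have a fitted effect of over 55% in size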
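Luminescent CellTiter-Glo readout after 48 hours of compound exposure at 37 degrees C defined viability of HT-1080-NT cells. Activity was normalized to DMSO wells and cell-free media wells; concentration-response curves were fitted and assigned curve classes.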
ELG1 DNA repair: blocks ELG1-dependent DNA repair in HEK293T cells; HEK293T ELG1-luciferase reporter, luminescence, 16 h; DNA damage induced by 5-fluorouridine; Potency, µM (highest dose often 46.1 µM), without a hit: top-dose activity change, negative = inhibition, most hits filed as inhibitors; 330,000 tested, 2.3% active; AID 504467; further: potency means the concentration at half of the fitted maximal effect; nearly all actives have a fitted effect of over 55% in size
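Overnight (16 hr) co-exposure of 2,000 cells/well to 5-fluorouridine and compound at 37 °C preceded detection. Luciferase was quantified via ONE-Glo luminescence; loss of signal denotes inhibition.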
An asterisk follows results filed as active; i = inactive; ? = inconclusive; . = no result shown; [ ] = dose if it differs, or a comment. A selection: hits, their analogues and other compounds. The true share with any hit is near 19%. Unless noted, the call rests on the fitted dose curve; in most records, active means well fitted curve in the direction sought with a large enough effect; inconclusive means small, poorly fitted or top-dose-only effect, or another doubt; inactive means no such curve, though single readings can be large; an effect the other way counts as inactive or inconclusive. Unless noted, on the % scale 0 is the no-effect control and ±100 the full control effect.

SMILES	HT1080 IDH1KD tx	TDP1 cell noCPT	IL1B secr inh	TDP1 cell CPT	HT1080NT lethal	ELG1 DNA repair
Cc1ccc(-n2c(SCC(=O)NCc3ccccc3)nc3n[nH]c(C)c3c2=N)cc1Cl	.	2.3µM*	.	4.1µM*	.	.
O=C(O)CCn1c(=S)n(CCC(=O)O)c2ccccc21	11%	22%	7	0%	14%	6%
C[C@H](NC(=O)C1CCN(S(=O)(=O)c2ccccc2)CC1)C(=O)NC1CC1	-2%	-3%	17	-10%	4%	.
CCc1nnc(NC(=O)CSc2nnc(COc3ccccc3)n2-c2ccc(C)cc2)s1	4%	-26%	47	?	9%	9%
COc1cccc(CCNC(=O)CCCC(=O)c2ccccc2)c1	12%	-27%	-7	-4%	23%	-6%
COc1ccc(CCNC(=O)c2ccc3c(c2)N(Cc2ccc(F)cc2)CCS3)cc1OC	-5%	15µM*	-2	?	0%	26µM*
Cc1oc(-c2cccc(Cl)c2)nc1CN1CCC(C(=O)NCc2cccnc2)CC1	-3%	-25%	-13	?	1%	-14%
COc1ccc([C@H]2CC(=O)C=C(c3ccc4ccn(C)c4c3)C2)cc1	?	18µM*	?	?	?	?
O=C1CC(N2C(=O)/C(=C/C=C/c3ccccc3)SC2=S)C(=O)N1c1ccccc1 (stereo unspecified)	10%	13µM*	?	13µM*	1%	-15%
COc1ccc(NC(=S)NC(=O)c2ccc3c(c2)OCCO3)cc1	-3%	18µM*	-15	?	-4%	?
CCOC(=O)c1cccc(NC(=O)C2CCCN(c3nnc(C)c4c(C)n(-c5ccccc5)nc34)C2)c1 (stereo unspecified)	.	9.2µM*	.	13µM*	.	.
COc1ccc(Cc2nnc(N/N=C/c3ccc(N(C)C)cc3)[nH]c2=O)cc1OC	-2%	-5%	2	-22%	2%	4%
COc1ccc(Br)c(C(=O)Nc2cc3c(cc2N2CCCC2)n(C)c(=O)c(=O)n3C)c1	.	21µM*	.	16µM*	.	.
CN(CC(=O)Nc1ccc(N2CCOCC2)cc1)C(=O)CCc1cc(C(C)(C)C)c(O)c(C(C)(C)C)c1	-19%	16µM*	-1	?	-17%	5%
O=Cc1c(OCc2ccccc2)ccc2ccccc12	-11%	-14%	0	-14%	-6%	?
Cc1ccc(S(=O)(=O)NCC(Nc2cccc(Cl)c2)c2ccccc2)cc1 (stereo unspecified)	.	?	.	18µM*	.	.
O=Cc1cc(Cl)ccc1OCCN1CCC(Cc2ccccc2)CC1	?	16µM*	-93*	?	21µM*	-10%
CC(C)(C)NC(=O)C(c1ccncc1)N(C(=O)Cn1nnc(-c2ccc(F)cc2)n1)c1ccccc1F (stereo unspecified)	10%	-28%	-9	-11%	3%	8%
COc1ccccc1C(=O)Nc1ccc(S(=O)(=O)N2CCN(C)CC2)cc1	-6%	-7%	0	-8%	-11%	.
Cc1ccccc1-c1nc(CNC(=O)Nc2ccccc2)c(C)o1	.	-6%	.	-21%	.	.
COc1ccc(C=C2CS(=O)(=O)CC(=Cc3ccc(OC)cc3)C2=O)cc1	3.7µM*	1.3µM*	-107*	1.8µM*	?	.
COc1ccc(NC(=O)c2cc(Br)c(Br)s2)cn1	-12%	?	-53*	0%	-10%	4%
O=C(Nc1ccc(CN2CCCCC2)cc1)c1cccc(Br)c1	-28%	?	-55*	?	-18%	?
CC(C)CCN(Cc1ccco1)C(=O)c1cc2c(Cl)nc3ccccc3c2s1	.	16µM*	.	?	.	.
O=C(O)c1ccc(CSc2nc3ccccc3c(=O)n2-c2ccccc2)cc1	-6%	-8%	-9	-18%	-16%	3%
SMILES	HT1080 IDH1KD tx	TDP1 cell noCPT	IL1B secr inh	TDP1 cell CPT	HT1080NT lethal	ELG1 DNA repair
Cc1cccc(N(CC(=O)NCc2ccc(F)cc2)C(=O)c2ccco2)c1	7%	-16%	-18	-1%	-6%	4%
CCOc1ccc(S(=O)(=O)N2CCN=C2c2ccccc2)c(C)c1C	-21%	23µM*	i	16µM*	-21%	-11%
CC1(Cc2ccc(F)cc2)C(=O)Nc2ccc(-c3cccnc3)cc21 (stereo unspecified)	6%	10µM*	91	23µM*	10%	.
Cc1ccc(NC(=O)C2CC(=O)N(Cc3ccccc3)C2)cc1S(=O)(=O)N1CCCCCC1 (stereo unspecified)	-29%	?	-52*	29µM*	-20%	?
Cc1cc(C)cc(NC(=O)C2CCCCN2S(=O)(=O)c2ccccc2)c1 (stereo unspecified)	-6%	13µM*	-3	21µM*	-3%	.
CC1(C)Cc2c(ccc3ccccc23)C(=O)N1	-17%	21µM*	?	?	-17%	?
O=C(C[C@H]1C/C=C\CC[C@H](Cc2ccc(F)cc2)C(=O)O[C@@H](c2ccccc2)CNC1=O)N[C@@H](CO)Cc1ccccc1	?	?	63	?	?	9.2µM*
COc1cc(C(C)=O)ccc1OCCCN1CCC(Cc2ccccc2)CC1	?	?	-55*	?	?	-9%
Cc1ccc(-n2c(=O)c3cccnc3n2CC(=O)NCc2ccc(Cl)cc2)cc1	.	-11%	.	-5%	.	.
Cc1ccc(OCC(=O)Nc2ccc(O)c(-c3nc4ccccc4o3)c2)cc1	?	?	-25	12µM*	?	-12%
COc1ccc(C(C(=O)NC2CCCC2)N(C(=O)CNC(=O)c2ccco2)c2cccnc2)cc1 (stereo unspecified)	13%	5%	19	2%	-1%	7%
O=c1oc2c(CN3CCOCC3)c(O)ccc2c2c1CCC2	-5%	-3%	1	-2%	-3%	-1%
CN(Cc1ccc(Cl)c(Cl)c1)C(=O)C1CC(=O)N(c2ccc3c(c2)OCCO3)C1 (stereo unspecified)	2%	-23%	-22	-7%	3%	.
O=C(Nc1nc2c(F)cc(F)cc2s1)c1ccc2c(c1)OCCO2	.	-4%	.	-7%	.	.
O=C(c1ccco1)N1CCN(c2ncnc3c2nnn3Cc2ccccc2Cl)CC1	-17%	23µM*	-24	?	2%	23µM*
Cc1ccc(S(=O)(=O)N2C[C@H]3C(=O)C[C@@H]4C(=O)N(c5ccccc5)C(=O)[C@@H]4[C@@H]3C[C@H]2c2cccs2)cc1	11%	-6%	0	-21%	8%	.
Cc1cc(C)n2nc(SCCC(=O)NCc3ccccc3)nc2n1	11%	-14%	19	15%	10%	-16%
CCOC1=C2[C@H](c3ccc(Cl)cc3)N(S(=O)(=O)c3ccc(C)cc3)C[C@H]2n2c(=O)n(-c3ccccc3)c(=O)n2C1	20%	-18%	-8	?	25%	.
Cc1cccc(NCc2ccccc2O)c1	-13%	-24%	0	-14%	-2%	-1%
